Rows were chosen to be rich in hits. Some 2.7% of all compounds tested hit in one or more screens of this group.
KKLEB cytotox = cytotoxicity in KKLEB CF airway cells, primary screen, cytotoxicity control for CF NF-kB inhibitor project, cell-based, uHTS, fluorescence assay plates | KKLEB CF airway cells viability, ATPlite luminescence, overnight; active compounds read low; cells stimulated with P. aeruginosa culture filtrate | activity change (cytotoxicity), % at 5 µM | 360,000 compounds, 0.36% hits | AID 602141, 2011;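 active means corrected activity change at or below -50% at 5 µM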
Peg3 prom inh = Peg3 promoter-driven luciferase inhibitors, primary screen, cell-based, HeLa, luciferase luminescence. HeLa PEG-Prom luciferase reporter, overnight. inhibition, % at 20 µM. 360,000 compounds, 1.7% hits. AID 588405, 2011;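 active means inhibition of at least 50% at 20 µM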
Shn3 3UTR inh = reduction of Shn3 3'UTR firefly luciferase signal, primary screen, Schnurri-3 inhibitor project, cell-based, Clone20 osteoblasts, set 2. Clone20 osteoblast Shn3 3'UTR firefly luciferase, 24 h. inhibition, % at 12.5 µM. 360,000 compounds, 0.52% hits;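 active means mean inhibition of at least 75% with every replicate also reaching 75%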;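 further: 0% = median of neutral control wells and 100% = pilot-screen positive control compound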
HIF-2a inh = HIF-2a reporter inhibitors, primary screen, luminescence, 786-0 RCC cells; 786-0 RCC cells HIF-2a reporter, luciferase luminescence, overnight; inhibition, % at 18.8 µM; 360,000 compounds, 0.72% hits;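 active means inhibition of the luminescence signal of 40% or more relative to plate controls, in a single-dose primary screen at 18.75 µM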
CF NFkB inh = inhibitors of PAF-induced NF-kB signaling, primary screen, cell-based, GFP fluorescence, uHTS. KKLEB NF-kB-GFP reporter, GFP fluorescence overnight. inhibition, % at 5 µM. 360,000 compounds, 0.86% hits;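 active means at least 50% inhibition at 5 µM, scaled per plate between neutral and stimulator controls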;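 further: PAF is a Pseudomonas aeruginosa culture filtrate used as stimulus; plate controls were PAF-stimulated DMSO wells for no effect and unstimulated DMSO wells for full effect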
TRPM1 prom inh = inhibitors of MITF-dependent TRPM1 promoter reporter, primary screen, cell-based, SK-MEL-5, single point, luciferase. SK-MEL-5 TRPM1 promoter luciferase, 24 h. inhibition, % at 12.5 µM. 330,000 compounds, 0.83% hits;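 active means mean inhibition across replicates of 60% or more, whatever share of single replicates reaches that level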
Mdm2 MdmX conf = retested Mdm2-MdmX interaction blockers, confirmation, cell-based, luminescence, single concentration, set 2; shares compounds with HIF-2a inh; SaOS-2 split-luciferase Mdm2/MdmX complementation; inhibition, % at 8 µM; 740 compounds, 99% hits; AID 504601, 2011;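 active means mean inhibition of the luminescence signal across two replicates at or above 26 percent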
Target sequence (O15151 whole entry, looked up): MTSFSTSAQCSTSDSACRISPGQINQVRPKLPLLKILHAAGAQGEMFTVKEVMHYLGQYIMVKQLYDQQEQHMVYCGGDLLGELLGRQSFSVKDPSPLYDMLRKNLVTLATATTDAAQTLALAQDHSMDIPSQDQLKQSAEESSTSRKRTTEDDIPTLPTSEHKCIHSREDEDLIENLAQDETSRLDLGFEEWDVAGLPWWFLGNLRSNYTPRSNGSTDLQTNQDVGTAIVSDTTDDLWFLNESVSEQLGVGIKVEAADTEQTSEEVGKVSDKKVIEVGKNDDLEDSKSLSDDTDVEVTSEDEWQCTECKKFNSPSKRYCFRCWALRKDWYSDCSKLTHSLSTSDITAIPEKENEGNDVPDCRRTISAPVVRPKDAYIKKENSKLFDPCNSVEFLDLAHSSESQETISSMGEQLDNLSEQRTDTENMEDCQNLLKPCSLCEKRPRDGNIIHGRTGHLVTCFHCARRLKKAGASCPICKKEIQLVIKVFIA
Target sequence (Q00987 whole entry, looked up): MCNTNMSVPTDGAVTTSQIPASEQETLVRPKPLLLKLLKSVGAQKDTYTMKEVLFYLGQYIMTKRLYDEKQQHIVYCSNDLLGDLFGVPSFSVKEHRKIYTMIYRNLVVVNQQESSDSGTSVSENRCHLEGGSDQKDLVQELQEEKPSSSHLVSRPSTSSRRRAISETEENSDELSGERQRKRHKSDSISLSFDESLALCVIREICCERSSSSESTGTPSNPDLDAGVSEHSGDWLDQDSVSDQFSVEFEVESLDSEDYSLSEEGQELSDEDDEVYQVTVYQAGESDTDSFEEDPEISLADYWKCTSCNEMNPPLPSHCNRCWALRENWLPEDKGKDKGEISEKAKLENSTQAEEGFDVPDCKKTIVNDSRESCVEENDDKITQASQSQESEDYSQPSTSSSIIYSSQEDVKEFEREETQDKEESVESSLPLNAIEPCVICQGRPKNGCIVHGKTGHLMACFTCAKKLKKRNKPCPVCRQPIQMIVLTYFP
HIF-2a inh conf = HIF-2a reporter inhibitor retest, confirmation, luminescence, 786-0 RCC cells; inhibition, % at 18.8 µM; 1,800 compounds, 56% hits; HIF-2a luciferase reporter luminescence, overnight; shares compounds with HIF-2a inh; AID 651580, 2012;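 active means mean inhibition across four replicates of at least 40 percent at the single tested concentration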
HIF-1a cs = HIF-1a luciferase reporter signal reduction – MiaPaCa-2 cells, single concentration, counter-screen for HIF-2a inhibitor project, confirmation; AID 651589, 2012; shares compounds with HIF-2a inh; inhibition, % at 18.8 µM; MiaPaCa-2 HIF-1a luciferase reporter, desferoxamine, overnight; 1,800 compounds, 72% hits;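 active means mean inhibition of the reporter signal across four replicates at the single tested dose of 50% or more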
The depositor's hits bear a star.

How did COc1ccc(C(=O)/C=C/C(=O)N(CC(=O)NC2CCCCC2)Cc2ccccc2)c(O)c1 do in these assays?
KKLEB cytotox: -34; Peg3 prom inh: 109*; Shn3 3UTR inh: 95*; HIF-2a inh: 71*; CF NFkB inh: 71*; TRPM1 prom inh: 100*; HIF-2a inh conf: 98*; HIF-1a cs: 103*

What do the screens show for `C=C1CC2(CC(c3ccccc3)OC(c3ccccc3)C2)OC1=O` (centres undefined)?
KKLEB cytotox: -66*; Peg3 prom inh: 96*; Shn3 3UTR inh: 97*; HIF-2a inh: 87*; CF NFkB inh: 78*; TRPM1 prom inh: 107*; HIF-2a inh conf: 91*; HIF-1a cs: 106*

What do the screens show for `O=C(COC(=O)c1ccc2c(c1)OCCO2)NCCc1ccccc1`?
KKLEB cytotox: -14; Peg3 prom inh: 14; Shn3 3UTR inh: 0; HIF-2a inh: 0; CF NFkB inh: 3; TRPM1 prom inh: 3

How did COc1ccc(Nc2nc(Cl)c(C=O)s2)cc1 do in these assays?
KKLEB cytotox: 0; Peg3 prom inh: -82; Shn3 3UTR inh: -3; HIF-2a inh: -5; CF NFkB inh: -9; TRPM1 prom inh: 3

Results for COc1ccc(C2c3ccc(O)cc3Oc3ncn4nc(-c5cccnc5)nc4c32)cc1OC (centres undefined) ?
KKLEB cytotox: -12; Peg3 prom inh: 49; Shn3 3UTR inh: 30; HIF-2a inh: 52*; CF NFkB inh: 17; TRPM1 prom inh: 11; HIF-2a inh conf: 37; HIF-1a cs: 57*

Results for Cc1ccc(N(C(=O)c2csnn2)C(C(=O)NC2CCCC2)c2ccccn2)c(C)c1 (centres undefined) ?
KKLEB cytotox: 2; Peg3 prom inh: 13; Shn3 3UTR inh: 4; HIF-2a inh: 15; CF NFkB inh: -7

How did Cc1ncc(CO)c2cc(C(=O)Nc3cccc(F)c3)c(=Nc3cccc(C(N)=O)c3)oc12 do in these assays?
KKLEB cytotox: -7; Peg3 prom inh: -21; Shn3 3UTR inh: -15; HIF-2a inh: 11; CF NFkB inh: -19; TRPM1 prom inh: 9

Results for CCOC(=O)c1cccc(NC(=O)Nc2ccc(OCC)cc2)c1 ?
KKLEB cytotox: 1; Peg3 prom inh: -136; Shn3 3UTR inh: 3; HIF-2a inh: 62*; CF NFkB inh: -14; TRPM1 prom inh: -30; HIF-2a inh conf: 61*; HIF-1a cs: -17

How did O=C(N/N=C/c1ccc(C(F)(F)F)cc1)c1ccc(O)cc1 do in these assays?
KKLEB cytotox: 1; Peg3 prom inh: -132; Shn3 3UTR inh: -12; HIF-2a inh: -112; CF NFkB inh: -7; TRPM1 prom inh: -39

What do the screens show for `COCC(=O)N1CCC2CC1c1cc(Cl)ccc12` (centres undefined)?
KKLEB cytotox: -3; Peg3 prom inh: -10; Shn3 3UTR inh: -12; HIF-2a inh: 8; CF NFkB inh: 2; TRPM1 prom inh: -5

What do the screens show for `CCC(C(=O)N1CCN(Cc2ccc3c(c2)OCO3)CC1)n1c(=O)[nH]c2ccccc2c1=O` (centres undefined)?
KKLEB cytotox: -12; Peg3 prom inh: -10; Shn3 3UTR inh: -5; HIF-2a inh: 10; CF NFkB inh: -15; TRPM1 prom inh: 0

How did O=C(NCc1ccccc1)c1cc(C2COCCN2C(=O)c2cccs2)on1 (centres undefined) do in these assays?
KKLEB cytotox: -20; Peg3 prom inh: 0; Shn3 3UTR inh: 5; HIF-2a inh: 17; CF NFkB inh: -17

What do the screens show for `Cc1ccc(C(=O)Nc2ccc3ncccc3c2)cc1`?
KKLEB cytotox: -64*; Peg3 prom inh: 21; Shn3 3UTR inh: 48; HIF-2a inh: 43*; CF NFkB inh: -10; TRPM1 prom inh: 48; HIF-2a inh conf: 51*; HIF-1a cs: 28

How did CC(Oc1ccccc1)C(=O)NNC(=O)c1ccccn1 (centres undefined) do in these assays?
KKLEB cytotox: -6; Peg3 prom inh: 16; Shn3 3UTR inh: 16; HIF-2a inh: 13; CF NFkB inh: 3; TRPM1 prom inh: 3

Results for Cc1ccc(CN2CCN(Cc3cc4ccccc4o3)CC2CCO)cc1 (centres undefined) ?
KKLEB cytotox: -6; Peg3 prom inh: 1; Shn3 3UTR inh: 5; HIF-2a inh: 14; CF NFkB inh: -2; TRPM1 prom inh: 2

How did Cn1nnnc1Sc1ncnc2scc(-c3ccc(C(F)(F)F)cc3)c12 do in these assays?
KKLEB cytotox: -59*; Peg3 prom inh: 97*; Shn3 3UTR inh: 66; HIF-2a inh: 94*; CF NFkB inh: 72*; TRPM1 prom inh: 82*; Mdm2 MdmX conf: 100*; HIF-2a inh conf: 98*; HIF-1a cs: 102*

Results for Cc1nnnn1/C(=C\c1ccccc1)C(=O)OCC(=O)NC(C)(C)C ?
KKLEB cytotox: -10; Peg3 prom inh: -22; Shn3 3UTR inh: -15; HIF-2a inh: 25; CF NFkB inh: 11; TRPM1 prom inh: 4

Results for CCCc1ccc(-c2ccc(/C=C/C(=O)O)cc2)nc1 ?
KKLEB cytotox: -11; Peg3 prom inh: 39; Shn3 3UTR inh: 29; HIF-2a inh: 87*; CF NFkB inh: -13; TRPM1 prom inh: 86*; HIF-2a inh conf: 89*; HIF-1a cs: 91*

Results for Nc1nc(=O)n(C2CCCCO2)cc1Br (centres undefined) ?
KKLEB cytotox: -16; Peg3 prom inh: -5; Shn3 3UTR inh: 2; HIF-2a inh: 7; CF NFkB inh: 12; TRPM1 prom inh: 1

How did CC(C)C[C@@H](CN1CCC[C@@H]1CN1C(=O)C(=O)NC[C@@H]1Cc1ccccc1)N1C[C@H](Cc2ccccc2)N(CC2CCCCCC2)C(=O)C1=O do in these assays?
KKLEB cytotox: 10; Peg3 prom inh: 55*; Shn3 3UTR inh: -15; HIF-2a inh: 80*; CF NFkB inh: 0; TRPM1 prom inh: 7; HIF-2a inh conf: 8; HIF-1a cs: 105*

High-throughput results from PubChem BioAssay.
